# From PubChem
# Shown are actives, neighbours in structure and some others; about 7.4% of the full set was active somewhere.
# Rab9 promoter act: qHTS Assay for Rab9 Promoter Activators | Huh7 Rab9 promoter-luciferase reporter, luminescence, 24 h | Potency, µM (doses to about 9.22 µM), for inactives: at the highest dose activation, negative = inhibition, most hits filed as activators | actives 2.8% (n = 320,000) | AID 485297, 2010; further: % of control where 0% means no effect; nearly all actives have a fitted effect of over 60% in size
#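 Huh7 reporter line, Rab9 promoter upstream of luciferase. Compound exposure 24 h at 37 °C in reduced-serum medium with 10% FBS. Read-out: luminescence.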
# KinaseGlo FLuc: Counterscreen for Luciferase (Kinase-Glo TM) Inhibition; actives 0.28% (n = 200,000); Kinase-Glo luciferase, ATP luminescence, 8 min; AID 1379, 2008; Luciferin 4-monooxygenase (Photuris pensylvanica), Q27757; Potency, µM (doses to about 38.3 µM), without a hit: at the top dose activity change, negative = inhibition, hits mostly inhibitors; further: on the % scale 0 is the no-effect control and ±100 the full control effect; nearly all actives have a fitted effect of over 60% in size
#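 Substrate mix (final 50 mM imidazole pH 7.2, 50 mM KCl, 7 mM MgCl2, 10 uM ATP, 0.01% Tween 20, 0.05% BSA) plus pin-tool compound, then Kinase-Glo detection mix; 8 min ambient, luminescence read.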
# NPC1 prom act: qHTS Assay for NPC1 Promoter Activators | Potency, µM (titrated, usually from 9.22 µM), inactives show top-dose activation, hits mostly activators | actives 2.4% (n = 320,000) | Huh7 NPC1 promoter luciferase reporter, 24 h; further: % of control where 0% means no effect; nearly all actives have a fitted effect of over 60% in size
#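 Huh7 reporter cells (NPC1 promoter driving luciferase) are dosed with compound for 24 h at 37 °C, 5% CO2; luciferase detection reagent is then added and luminescence measured after 10 min at ambient temperature.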
# SMN2 splice enh: qHTS Assay for Enhancers of SMN2 Splice Variant Expression; HEK293 SMN2-luciferase splicing reporter, luminescence, 30-36 h; Potency, µM (doses to about 46.1 µM), for inactives: at the highest dose activity change, positive = activation, hits mostly activators; actives 2.8% (n = 210,000); AID 1458, 2008; further: % of control where 0% means no effect; nearly all actives have a fitted effect of over 55% in size
#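 HEK293 cells carry an SMN2 […]–luciferase reporter in which exon 7 inclusion puts luciferase in frame. Cells were plated 10-12 h before compound addition, then incubated 30-36 h at 37C. ONE-Glo luminescence was read; sodium butyrate at 4.5 mM final served as control.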
# ELG1 genotox: qHTS screen for small molecules that induce genotoxicity in human embryonic kidney (HEK293T) cells expressing luciferase-tagged ELG1; Potency, µM (top dose mostly 46 µM), inactives show at the top dose activity change, positive = activation, actives largely listed as activators; AID 504466, 2011; HEK293T ELG1-luciferase reporter, luminescence, 16 h; actives 1.3% (n = 330,000); further: % of control where 0% means no effect; nearly all actives have a fitted effect of over 60% in size
#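 Reporter readout depends on ELG1 protein level, which increases with genetic stress. After 16 hr compound exposure at 37 °C, luciferase activity was quantified using ONE-Glo.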
# FLuc counter: qHTS profiling assay for firefly luciferase inhibitor/activator using purifed enzyme and Km concentrations of substrates (counterscreen for miR-21 project). Luciferin 4-monooxygenase (Photinus pyralis), P08659. purified FLuc, Km substrates, luminescence inhibition. Potency, µM (top dose mostly 57.5 µM), for inactives: top-dose activity change, negative = inhibition, usual class: inhibitors. actives 6.9% (n = 360,000);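 further: plate controls were vehicle for no effect and reference inhibitor for full effect; nearly all actives have a fitted effect of over 55% in size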
# Target sequence (P08659 whole entry, looked up): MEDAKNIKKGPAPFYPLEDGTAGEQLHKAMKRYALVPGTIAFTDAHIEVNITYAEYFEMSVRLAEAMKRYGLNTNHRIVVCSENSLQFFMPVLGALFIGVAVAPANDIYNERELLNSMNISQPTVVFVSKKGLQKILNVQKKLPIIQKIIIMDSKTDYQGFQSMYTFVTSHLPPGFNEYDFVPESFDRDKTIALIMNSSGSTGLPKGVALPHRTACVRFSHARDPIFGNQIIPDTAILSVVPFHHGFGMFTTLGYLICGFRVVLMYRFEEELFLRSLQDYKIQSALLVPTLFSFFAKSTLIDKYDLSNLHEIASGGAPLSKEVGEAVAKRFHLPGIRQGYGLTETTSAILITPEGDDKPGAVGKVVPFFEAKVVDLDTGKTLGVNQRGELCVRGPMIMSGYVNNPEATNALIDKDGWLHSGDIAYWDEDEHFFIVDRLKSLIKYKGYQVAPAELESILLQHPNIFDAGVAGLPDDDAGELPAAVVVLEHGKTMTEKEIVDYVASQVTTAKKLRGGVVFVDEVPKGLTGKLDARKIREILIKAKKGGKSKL
#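 Purified P. pyralis luciferase, 10 nM final, with Km-level 10 uM D-luciferin and 10 uM ATP in 50 mM Tris acetate pH 7.5, 10 mM Mg acetate, 0.01% Tween-20, 0.05% BSA; 6-point qHTS titration about 60 µM downward; luminescence read.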
# Starred values were filed as active, the others as inactive; ? = inconclusive; . = no result given; [ ] = remark or other dose. The call rests on the fitted dose curve; in most records, active means well fitted curve in the direction sought with a large enough effect; inconclusive means small, poorly fitted or top-dose-only effect, or another doubt; inactive means no such curve, though single readings can be large; an effect the other way counts as inactive or inconclusive. Potency means the concentration at half of the fitted maximal effect.
SMILES,Rab9 promoter act,KinaseGlo FLuc,NPC1 prom act,SMN2 splice enh,ELG1 genotox,FLuc counter
Cc1nnc(SCC(=O)Nc2ccccc2)c2ccccc12,13%,.,22%,.,-2%,17µM*
CCCOc1ccc(-c2cn3ccccc3n2)cc1[N+](=O)[O-],2.2µM*,?,3.2µM*,1.6µM*,?,1.7µM*
COc1cc(C(=O)Nc2ccc3c(c2)C(=O)c2ccccc2C3=O)cc(OC)c1OC,-2%,-1%,-4%,5%[1.84 µM],0%,1%
N/C(=N\OC(=O)c1ccoc1)c1ccc(Br)cc1,3.2µM*,.,2.5µM*,.,3.7µM*,6.7µM*
Nc1ccc2oc(-c3cccs3)nc2c1,3.5µM*,.,3.2µM*,.,9.2µM*,12µM*
CCC(=O)Nc1nc2ccc(S(C)(=O)=O)cc2s1,15%,2%,-1%,35%,7%,-6%
CNc1oc(/C=C/c2cc(OC)c(OC)c(OC)c2)nc1C#N,.,.,.,14%,.,-1%
Nc1nc(CC(=O)O)cs1,.,.,.,25%,.,.
Cc1c(Cl)cccc1-n1nc(C)c2c(C)cc(=O)n(CC(=O)N3CCCc4ccccc43)c21,.,.,.,.,.,-9%
O=C(OCC(=O)N1CCN(C(=O)c2ccco2)CC1)c1cc(-c2ccccc2)nc2ccccc12,8%,14%,-2%,1%,-12%,15µM*
COc1ccc(CC2=C(O)c3ccccc3C(=O)C2=O)cc1,6%,.,2%,.,-7%,1%
CC(=O)Nc1sc(N/N=C/c2ccccc2F)nc1-c1ccc(C)cc1,10%,.,1%,.,-2%,7.6µM*
O=C(COc1ccc(Br)cc1Br)NNC(=O)c1cccs1,?,.,25%,.,24%,1.9µM*
Cc1c(C(=O)N(C)Cc2ccccc2)sc2nc(-c3ccc(F)cc3)cn12,.,.,.,.,.,-18%
Cc1nc(N2CCOCC2)c2c(C(=O)N3CCN(c4cc(Cl)ccc4C)CC3)c(C)oc2n1,.,.,.,.,.,0%
O=S(=O)(c1ccc(Br)cc1)c1nc(-c2ccco2)oc1SCc1ccccc1Cl,.,.,.,20%,.,0%
COc1ccc(C2CC(=O)c3cc(-c4nc(-c5ccc(Cl)cc5)cs4)c(=O)[nH]c3C2)cc1OC (stereo not given),.,.,.,1%,.,-9%
CCc1ccccc1NC(=O)C1CCCN(c2ncnc3onc(C)c23)C1 (stereo not given),.,.,.,.,.,-1%
O=C(CSc1ccccn1)Nc1ccc2ccccc2c1,2.8µM*,-3%,3.5µM*,.,?,4.8µM*
Cc1ccccc1NC(=O)N1CCC(CN2CCCC2)CC1,.,.,.,.,.,4%
CCCOc1ccc(-c2cc(C(=O)NCC3CCCO3)c3ccccc3n2)cc1 (stereo not given),20%,-2%,12%,9%,-10%,3µM*
CN(C)c1ccc(CNc2ccc3c(c2)ncn3C(C)(C)C)cc1,-1%,.,-1%,.,13%,8.5µM*
COc1ccc(-c2nnc(SCC(=O)NC3CCCCC3)nc2-c2ccc(OC)cc2)cc1,.,.,.,.,.,4%
COc1ccccc1/C=C1\CCC(C2CCCC2)C1=O (stereo not given),21%,.,18%,.,15%,19µM*
Cc1cnc(C(=O)OCC(=O)c2ccccc2)cn1,-1%,.,-2%,.,3%,?
Cc1oc(/N=C/c2ccc(O)cc2O)c(C#N)c1C,2%,-5%,-3%,-8%,7%,17µM*
